# PINK1 modulator: PINK1 expression modulation; actives 0.2% (n = 410,000); Potency, µM (doses to about 76.6 µM), for inactives: at the top dose activation (PINK1 increase), most hits filed as activators; PINK1 immunofluorescence, high-content cytometry, 24 h; active = well fitted activation curve with a large enough effect; inconclusive = small, poorly fitted or top-dose-only effect; cell line not stated here; note: % of control where 0% means no effect; nearly all actives have a fitted effect of over 65% in size
#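 Decision-based qHTS: stable cells, 24 h exposure to five compound concentrations, CCCP as control. Fixed cells stained for PINK1 plus nuclear, mitochondrial and cell markers, cytometer read.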
# ALOX12 inh: inhibitors of human 12S-lipoxygenase ALOX12 | purified 12hLO, xylenol orange hydroperoxide absorbance | Potency, µM (doses to about 108 µM), for the others: at the top dose activity change, negative = inhibition, usual class: inhibitors | actives 1.1% (n = 580,000) | AID 1671190; note: % is set by controls: 0 for no effect and ±100 for the full control effect
# Target sequence (P18054 whole entry, looked up): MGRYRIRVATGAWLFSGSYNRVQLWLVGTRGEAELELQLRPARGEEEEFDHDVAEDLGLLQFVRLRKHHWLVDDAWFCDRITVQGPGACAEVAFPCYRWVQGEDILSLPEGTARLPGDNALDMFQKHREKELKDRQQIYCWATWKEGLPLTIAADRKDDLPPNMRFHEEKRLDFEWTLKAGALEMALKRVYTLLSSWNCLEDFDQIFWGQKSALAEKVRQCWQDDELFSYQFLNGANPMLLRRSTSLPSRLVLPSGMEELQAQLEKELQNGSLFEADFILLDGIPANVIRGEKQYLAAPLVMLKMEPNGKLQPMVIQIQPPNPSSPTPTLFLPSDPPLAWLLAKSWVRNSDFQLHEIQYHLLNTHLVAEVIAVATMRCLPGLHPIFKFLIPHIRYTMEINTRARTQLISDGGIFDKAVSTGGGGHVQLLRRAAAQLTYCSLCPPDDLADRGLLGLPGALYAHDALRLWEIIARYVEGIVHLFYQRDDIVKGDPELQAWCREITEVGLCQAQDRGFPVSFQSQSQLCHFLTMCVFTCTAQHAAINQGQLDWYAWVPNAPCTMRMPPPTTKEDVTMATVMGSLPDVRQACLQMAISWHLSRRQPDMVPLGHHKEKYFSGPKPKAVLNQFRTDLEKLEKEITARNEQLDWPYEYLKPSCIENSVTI
#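 Hydroperoxide product was detected by ferrous iron/xylenol orange as the 573 to 405 nm absorbance ratio. Arachidonic acid at 40 uM (final) was turned over for 30 min at room temperature by 150 nM human 12hLO, pH 7.0 Hepes buffer, after 15 min compound preincubation.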
# KB-3-1 cytotox: KB-3-1 parental cell cytotoxicity | actives 1.4% (n = 400,000) | AID 1347075 | KB-3-1 viability, CellTiter-Glo ATP luminescence, 72 h | Potency, µM (titrated, usually from 46.1 µM), most hits filed as cytotoxic; note: % is set by controls: 0 for no effect and ±100 for the full control effect; nearly all actives have a fitted effect of over 60% in size
#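 Here the drug-naive KB-3-1 line serves as comparator for MDR sub-line selectivity; cells received compound titrations, 72 h at 37 °C, then CellTiter-Glo readout.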
# MCF10A rereplic: inducers of DNA re-replication in MCF 10A breast cells | Potency, µM (series often up to 46.1 µM), inactives show top-dose activity, positive = re-replication, actives largely listed as activators | MCF 10A DNA re-replication, Hoechst nuclear intensity, 48 h | actives 2.9% (n = 350,000); note: % of control where 0% means no effect; nearly all actives have a fitted effect of over 50% in size
# KB-V1 cytotox: KB-V1 MDR subline cytotoxicity; actives 3.4% (n = 400,000); Potency, µM (highest dose often 46.1 µM), actives largely listed as cytotoxic; AID 1347076; KB-V1 MDR cells viability, CellTiter-Glo, 72 h; note: % is set by controls: 0 for no effect and ±100 for the full control effect; nearly all actives have a fitted effect of over 60% in size
#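 KB-V1, DMEM (no phenol red) + 10% FBS; cpd pin-transferred, titration series; 72 h, 37 degrees C; CellTiter-Glo, luminescence. Data normalized, curve-fit.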
# SW480 rerep: inducers of DNA re-replication in SW480 colon cancer cells; SW480 DNA re-replication, Hoechst DNA content imaging, 48 h; Potency, µM (highest dose often 46.1 µM), without a hit: at the highest dose re-replication activation, hits mostly activators; actives 1.8% (n = 340,000); note: % of control where 0% means no effect; nearly all actives have a fitted effect of over 55% in size
#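 Readout is total intensity of Hoechst-stained nuclei, excited at 405 nm and collected at 500-530 nm. Compound treatment lasted 48 hr at 37 C in 5% CO2 before staining.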
# Active calls of the source: *; i = inactive; u = inconclusive; x = no result given; ! = not confirmed by another sample; [ ] = remark or other dose. Hits are enriched below; roughly 5.8% of the tested compounds scored in any of these assays. Unless noted, calls come from the whole dose curve; as a rule, active = well fitted curve in the direction sought with a large enough effect; inconclusive = small, poorly fitted or top-dose-only effect, or another doubt; inactive = no such curve, though single readings can be large; an effect the other way counts as inactive or inconclusive. Potency is the fitted concentration of half-maximal effect.
SMILES,PINK1 modulator,ALOX12 inh,KB-3-1 cytotox,MCF10A rereplic,KB-V1 cytotox,SW480 rerep
CC(C)NC(=O)CSc1ccccc1C(=O)Nc1ccccc1C(=O)NC1CC1,x,1%,x,x,x,x
CN1CCN(C2=C(Cl)C(=O)c3ccccc3C2=O)CC1,-2%,u,u,4.1µM*,u,5.2µM*
COc1c(C)cc(Br)cc1C(=O)Nc1ccccc1C,4%,0%,i,1.5µM*,i,-37%
CCC(CC)C(=O)Nc1cccc(C(=O)NC(C)(C)C)c1,2%,-2%,i,1%,u,0%
CC(C)(CC(=O)N1CCN(c2ccc(Cl)cc2)CC1)CC1=NS(=O)(=O)c2ccccc2N1,0%,0%,15µM*,0%,4.1µM*,2%
CC(C)C(OC(=O)C1=Cc2ccccc2OC1)C(=O)NCC1CCCO1 (stereo unspecified),u,u,i,16µM*,i,-8%
COC(=O)c1cc(Sc2c(Cl)cccc2Cl)ccn1,5%,40µM*,i,13%,u,-16%
CC1(C)CCC[C@]2(C)[C@H]3CC(=O)O[C@]3(C)CC[C@@H]12,10%,15%,i,14%,i,1%
COc1ccc(C(=O)Nc2ncccc2C)cc1S(=O)(=O)N1CCCc2ccccc21,2%,16%,i,0%,u,-4%
Cc1noc(NS(=O)(=O)c2ccc(N/C=C\C(=O)c3ccc4c(c3)OCO4)cc2)c1C,u,u,i,5.8µM*,i,7%
COc1cc(Cn2c3ccc(NC(=O)CCc4cccnc4)cc3c(=O)n2C)ccc1F,1%,6%,i,x,i,x
CC(O)CNCCCOc1ccc(C(C)(C)c2ccccc2)cc1 (stereo unspecified),x,4.5µM*,x,x,x,x
CCCC(CCC)C(=O)Nc1ccc(OC)cc1,x,-22%,x,x,x,x
CCOC(=O)C1(Cc2cccc(F)c2)CCN(Cc2cnn(CC)c2)CC1,1%,-1%,i,u,i,4%
CCNC(=S)N1CCN(C(=O)C(Cc2ccccc2)NC(C)=O)CC1 (stereo unspecified),2%,0%,i,0.65µM*,i,5%
Fc1ccccc1CSc1nnc(-c2cnccn2)n1Cc1ccco1,-4%,-20%,i,-59%,18µM*,-93%
O=C(O)COc1ccccc1C=NNc1ccc([N+](=O)[O-])cc1S(=O)(=O)Nc1ccc(Cl)cc1,7%,35µM*,i,2.1µM*,i,-3%
COc1ccc(S(=O)(=O)Cc2nnnn2-c2cccc(C(F)(F)F)c2)cc1,x,19%,x,x,x,x
COc1cc(/C=N/NC(=O)c2sc3nc(C)cc(C)c3c2N)ccc1O,11%,134%,i,15µM*,i,u
CC1CCCN(C(=O)Cc2cn(Cc3cccc(Cl)c3)c3ccccc23)C1 (stereo unspecified),u,-24%,i,u,u,6%
COc1cc(C=C2CN(C)C(=O)C2=O)ccc1O,-1%,u,i,x,i,x
CCNC(=O)/C(C#N)=C/c1c(N2CCN(C)CC2)nc2c(C)cccn2c1=O,-1%,u,i,-14%,i,u
CCN1CCN(S(=O)(=O)c2ccc(Cl)c(C(=O)N(CC)Cc3ccccc3)c2)CC1,1%,u,i,-2%,u,-5%
CCN(CC)c1ccc2c(C)cc(=O)oc2c1,-1%,-12%,i,26µM*,u,u
Cc1ccc(C)c(S(=O)(=O)N2CCc3ccccc32)c1,x,19%,x,x,x,x
SMILES,PINK1 modulator,ALOX12 inh,KB-3-1 cytotox,MCF10A rereplic,KB-V1 cytotox,SW480 rerep
CCOC(=O)c1c(NC(=O)c2cc3n(n2)C(C(F)(F)F)CC(c2ccccc2)N3)sc(C)c1C (stereo unspecified),11%,-16%,i,22%,i,16µM*
c1ccc2c(c1)ncn2CCCOc1ccc2c(c1)CCC2,14%[38.3 µM],2%,u,u,12µM*,26%
COc1ccccc1Cn1c(C(C)NC(=O)c2ccco2)nc2ccccc21 (stereo unspecified),x,-3%,x,x,x,x
COc1ccc(CCC(C)NC2CCCCCCC2)cc1 (stereo unspecified),4%,24%,i,u,u,u
COc1ccc2c(C)c(CC(=O)NCCN3CCOCC3)c(=O)oc2c1OC,x,-48%,x,x,x,x
CCc1ccc(S(=O)(=O)/N=C2\C=C(Nc3ccc(C(=O)O)cc3)C(=O)c3ccccc32)cc1,0%,-22%,u,4.6µM*,i,9.2µM*
Cc1nc2c(cnn2C(C)C)cc1C(=O)N(C)Cc1ccc(Cl)c(Cl)c1,x,0%,x,x,x,x
CC(NO)/C(=N\O)c1cccs1 (stereo unspecified),x,-10%,i,3.7µM*,i,u
CC(=O)O[C@@]12CO[C@H]1C[C@H](O)[C@@]1(C)C(=O)[C@H](O)C3=C(C)[C@@H](OC(=O)C(O)[C@@H](NC(=O)OC(C)(C)C)c4ccccc4)C[C@@](O)([C@@H](OC(=O)c4ccccc4)[C@@H]21)C3(C)C (stereo partly specified),x,38%[57.4 µM],x,x,x,x
CCC(CC)CN1CCC(CN2CCNC(=O)C2=O)CC1,0%,-24%,i,2.1µM*,i,-1%
Cc1cccc(-n2c(SCc3cc(=O)n4ccsc4n3)nc3ccccc32)c1,-3%,-3%,u,8%,13µM*,u
Cc1sc2nc(C3CC3)nc(SCC(=O)N3CCc4ccccc4C3)c2c1C,2%,1%,i,u,5.8µM*,3%
CC(C)C(C)NC(=O)COc1ccc(Sc2ccc(OCC(=O)NC(C)C(C)C)cc2)cc1 (stereo unspecified),3%,1%,u,15%,2.9µM*,4%
CCCOC(=O)c1ccc(Oc2c(C)oc3cc(OC(=O)N4CCOCC4)ccc3c2=O)cc1,x,-12%,x,x,x,x
COc1ccccc1-c1sc2cc3c(cc2c1C#CC1(O)CCCCC1)OCO3,10%,-27%,i,u,i,-4%
NNc1ccc(Cc2ccc(NN)cc2)cc1,x,20µM*,x,x,x,x
N#C/C(=C\c1ccc(OCc2ccc(Cl)c(Cl)c2)cc1)C(=O)c1ccccc1,x,-62%,x,x,x,x

# Source: PubChem (National Center for Advancing Translational Sciences (NCATS))
